From the supplement of paper PMC8728848
This is one part of a sample in which the strongest signals are shown more often than they occur.

Experiments:
Assay in all cases: glycan array binding signal (z-score within array); higher = stronger binding
Conditions in all cases: glycan notation: IUPAC condensed, linker removed
[1] = biological target: Gal3S6S(b1-4)GlcNAc
How it was run: (§1)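 Columns mapping to the same glycan were averaged after glycan names were converted to IUPAC-condensed notation. The data come from 3228 arrays in the Consortium for Functional Glycomics database, limited to those with an available protein sequence. Binding is reported as a within-array Z-score averaged across arrays of one protein sequence and across linkers.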

[2] = biological target: Glc(a1-4)Glc(a1-4)Glc(a1-4)Glc
How it was run: as §1

[3] = biological target: GlcA3S(b1-3)Gal(b1-4)GlcNAc(b1-2)Man
How it was run: as §1

[4] = biological target: GlcNAc(a1-3)Gal(b1-4)GlcNAc
How it was run: as §1

[5] = biological target: GlcNAc(a1-4)Gal(b1-4)GlcNAc(b1-3)Gal(b1-4)GlcNAc(b1-3)Gal(b1-4)GlcNAc
How it was run: as §1

[6] = biological target: GlcNAc(a1-4)Gal(b1-4)GlcNAc(b1-3)Gal(b1-4)[Fuc(a1-3)]GlcNAc(b1-3)Gal(b1-4)[Fuc(a1-3)]GlcNAc
How it was run: as §1

[7] = biological target: GlcNAc(b1-2)Man(a1-3)[GlcNAc(b1-4)][GlcNAc(b1-2)Man(a1-6)]Man(b1-4)GlcNAc(b1-4)[Fuc(a1-6)]GlcNAc
How it was run: as §1

[8] = biological target: GlcNAc(b1-3)Gal(b1-3)GalNAc
How it was run: as §1

[9] = biological target: GlcNAc(b1-3)Gal(b1-4)GlcNAc
How it was run: as §1

[10] = biological target: GlcNAc(b1-3)Gal(b1-4)GlcNAc(b1-2)Man(a1-3)[GlcNAc(b1-3)Gal(b1-4)GlcNAc(b1-2)Man(a1-6)]Man(b1-4)GlcNAc(b1-4)GlcNAc
How it was run: as §1

[11] = biological target: GlcNAc(b1-3)Gal(b1-4)GlcNAc(b1-3)Gal(b1-4)GlcNAc
How it was run: as §1

[12] = biological target: GlcNAc(b1-3)Gal(b1-4)GlcNAc(b1-3)Gal(b1-4)GlcNAc(b1-3)Gal(b1-4)GlcNAc(b1-3)Gal(b1-4)GlcNAc(b1-2)[GlcNAc(b1-3)Gal(b1-4)GlcNAc(b1-3)Gal(b1-4)GlcNAc(b1-3)Gal(b1-4)GlcNAc(b1-3)Gal(b1-4)GlcNAc(b1-6)]Man(a1-6)[GlcNAc(b1-3)Gal(b1-4)GlcNAc(b1-3)Gal(b1-4)GlcNAc(b1-3)Gal(b1-4)GlcNAc(b1-3)Gal(b1-4)GlcNAc(b1-2)Man(a1-3)]Man(b1-4)GlcNAc(b1-4)[Fuc(a1-6)]GlcNAc
How it was run: as §1

[13] = biological target: GlcNAc(b1-3)Gal(b1-4)GlcNAc(b1-6)[GlcNAc(b1-3)Gal(b1-3)]GalNAc
How it was run: as §1

[14] = biological target: GlcNAc(b1-3)[GlcNAc(b1-4)][GlcNAc(b1-6)]GlcNAc
How it was run: as §1

[15] = biological target: Kdn(a2-3)Gal(b1-4)Glc
How it was run: as §1

[16] = biological target: Man(a1-2)Man(a1-3)Man
How it was run: as §1

[17] = biological target: Man(a1-2)Man(a1-3)[Man(a1-2)Man(a1-6)]Man(a1-6)[Man(a1-2)Man(a1-2)Man(a1-3)]Man(b1-4)GlcNAc(b1-4)GlcNAc
How it was run: as §1

[18] = biological target: MurNAc(b1-4)GlcNAc
How it was run: as §1

[19] = biological target: Neu5Ac(a2-3)Gal(b1-3)GalNAc(b1-3)Gal(a1-4)Gal(b1-4)Glc
How it was run: as §1

[20] = biological target: Neu5Ac(a2-3)Gal(b1-3)GalNAc(b1-4)[Neu5Ac(a2-8)Neu5Ac(a2-3)]Gal(b1-4)Glc
How it was run: as §1

[21] = biological target: Neu5Ac(a2-3)Gal(b1-4)GlcNAc(b1-2)Man(a1-3)[Neu5Ac(a2-6)Gal(b1-4)GlcNAc(b1-2)Man(a1-6)]Man(b1-4)GlcNAc(b1-4)GlcNAc
How it was run: as §1

[22] = biological target: Neu5Ac(a2-3)Gal(b1-4)GlcNAc(b1-3)GalNAc
How it was run: as §1

[23] = biological target: Neu5Ac(a2-3)Gal(b1-4)[Fuc(a1-3)]GlcNAc(b1-3)Gal
How it was run: as §1

[24] = biological target: Neu5Ac(a2-6)Gal(b1-4)GlcNAc(b1-2)Man(a1-3)[Gal(b1-4)GlcNAc(b1-2)Man(a1-6)]Man(b1-4)GlcNAc(b1-4)GlcNAc
How it was run: as §1

[25] = biological target: Neu5Ac(a2-6)Gal(b1-4)GlcNAc(b1-2)Man(a1-3)[GlcNAc(b1-4)][Neu5Ac(a2-6)Gal(b1-4)GlcNAc(b1-2)Man(a1-6)]Man(b1-4)GlcNAc(b1-4)GlcNAc
How it was run: as §1

[26] = biological target: Neu5Ac(a2-6)Gal(b1-4)GlcNAc(b1-3)Gal(b1-4)GlcNAc(b1-3)Gal(b1-4)GlcNAc(b1-2)Man(a1-3)[Neu5Ac(a2-6)Gal(b1-4)GlcNAc(b1-3)Gal(b1-4)GlcNAc(b1-3)Gal(b1-4)GlcNAc(b1-2)Man(a1-6)]GalNAc
How it was run: as §1

[27] = biological target: Neu5Ac(a2-6)Gal(b1-4)GlcNAc6S
How it was run: as §1

[28] = biological target: Neu5Ac(a2-8)Neu5Ac(a2-3)[Gal(b1-3)GalNAc(b1-4)]Gal(b1-4)Glc
How it was run: as §1

[29] = biological target: Neu5Gc(a2-6)Gal(b1-4)GlcNAc
How it was run: as §1

[30] = biological target: Neu5Gc(b2-6)Gal(b1-4)GlcNAc
How it was run: as §1

B1: OGAN (protein)
chain: MVQKESQATLEERESELSSNPAASAGASLEPPAAPAPGEDNPAGAGGAAVAGAAGGARRFLCGVVEGFYGRPWVMEQRKELFRRLQKWELNTYLYAPKDDYKHRMFWREMYSVEEAEQLMTLISAAREYEIEFIYAISPGLDITFSNPKEVSTLKRKLDQVSQFGCRSFALLFNDIDHNMCAADKEVFSSFAHAQVSITNEIYQYLGEPETFLFCPTEYCGTFCYPNVSQSPYLRTVGEKLLPGIEVLWTGPKVVSKEIPVESIEEVSKIIKRAPVIWDNIHANDYDQKRLFLGPYKGRSTELIPRLKGVLTNPNCEFEANYVAIHTLATWYKSNMNGVRKDVVMTDSEDSTVSIQIKLENEGSDEDIETDVLYSPQMALKLALTEWLQEFGVPHQY
[1]
  glycan array binding signal (z-score): -0.035
[2]
  glycan array binding signal (z-score): 0.06
[3]
  glycan array binding signal (z-score): -0.022
[4]
  glycan array binding signal (z-score): -0.068
[5]
  glycan array binding signal (z-score): -0.058
[6]
  glycan array binding signal (z-score): -0.057
[7]
  glycan array binding signal (z-score): -0.074
[8]
  glycan array binding signal (z-score): -0.035
[9]
  glycan array binding signal (z-score): -0.063
[10]
  glycan array binding signal (z-score): -0.058
[11]
  glycan array binding signal (z-score): -0.055
[12]
  glycan array binding signal (z-score): 0.044
[13]
  glycan array binding signal (z-score): -0.052
[14]
  glycan array binding signal (z-score): -0.047
[15]
  glycan array binding signal (z-score): -0.059
[16]
  glycan array binding signal (z-score): -0.01
[17]
  glycan array binding signal (z-score): -0.036
[18]
  glycan array binding signal (z-score): -0.024
[19]
  glycan array binding signal (z-score): -0.065
[20]
  glycan array binding signal (z-score): -0.051
[21]
  glycan array binding signal (z-score): -0.048
[22]
  glycan array binding signal (z-score): -0.082
[23]
  glycan array binding signal (z-score): -0.094
[24]
  glycan array binding signal (z-score): -0.055
[25]
  glycan array binding signal (z-score): -0.034
[26]
  glycan array binding signal (z-score): 0.039
[27]
  glycan array binding signal (z-score): -0.052
[28]
  glycan array binding signal (z-score): -0.052
[29]
  glycan array binding signal (z-score): -0.071
[30]
  glycan array binding signal (z-score): -0.021
